Calls of active or inactive are those of the source. Calls come from the whole dose curve.
molecular target: Gonadotropin-releasing hormone receptor (Homo sapiens) (UniProt P30968); assay: Human gonadotropin-releasing hormone receptor (GnRHR) small molecule agonists, calcium flux assay in GnRHR-HEK293 cells (AID 1920063); details: calcium flux fluorescence, agonist mode; series mostly up to 57.6 µM; activity change: at the top concentration; note: nearly all actives have a fitted effect of over 35% in size
Sequence (P30968 whole entry, looked up): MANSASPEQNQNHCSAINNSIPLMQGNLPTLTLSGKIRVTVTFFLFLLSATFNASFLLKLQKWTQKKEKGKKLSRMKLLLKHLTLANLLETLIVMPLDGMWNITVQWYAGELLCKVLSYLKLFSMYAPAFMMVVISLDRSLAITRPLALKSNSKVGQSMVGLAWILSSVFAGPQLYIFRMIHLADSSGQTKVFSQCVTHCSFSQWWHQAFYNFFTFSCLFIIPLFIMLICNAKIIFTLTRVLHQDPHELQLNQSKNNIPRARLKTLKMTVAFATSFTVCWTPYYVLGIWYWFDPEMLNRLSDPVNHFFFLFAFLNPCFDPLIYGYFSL
Text: National Center for Advancing Translational Sciences [NCATS]
Division of Preclinical Innovation [DPI]
U.S. Environmental Protection Agency [EPA]
National Institutes of Environmental Health Sciences [NIEHS]
National Toxicology Program [NTP]
U.S. Food and Drug Administration [FDA]
Gonadotropin-releasing hormone receptor (GnRHR) is a G-protein-coupled receptor (GPCR) and acts (through phospholipase C) to increase intracellular inositol trisphosphate and then release intracellular calcium stores. Cell-based GnRHR-Hek293 calcium influx assay is using HEK293 cells that have been genetically engineered to express the human GnRHR, which activity can be measured by calcium signaling. A compound/drug can activate (agonist) GnRHR that can be monitored by levels of intracellular calcium.
GnRHR-HEK293 cells developed by Codex Corp contain human GnRHR reporter gene, which was stably integrated into HEK 293 cells. The compound activation can be detected by fluorescence intensity via calcium flux assay. This cell line has been used to screen the Tox21 10K compound library to identify GnRHR agonists.
GnRHR-Hek293 cells were dispensed at 1500cells/4uL/well in 1536-well black wall/clear bottom plates using a multidrop dispenser. After the assay plates were incubated at a 37 C/5% CO2 incubator for 18 hours, 4 uL of Calcium Dye Solution was added to each well. The plates were incubated at 37 C for 1 hour. For agonist mode, 23 nL of compounds dissolved in DMSO, positive controls or DMSO only was transferred to the assay plate by a pin tool station. The fluorescence intensity in the plates was measured using FDSS 7000EX kinetic plate reader with a filter set of Ex/Em=480/540 for 3 min at 1 sec intervals. Each test compound was measured at 15 concentrations and in triplicates.
% is set by controls: 0 for no effect and ±100 for the full control effect; potency is the fitted concentration of half-maximal effect.

Row | Structure (SMILES) | activity change | Potency
1 | OC12N=C(c3ccccc3)SC1Cc1cc(Cl)ccc12 (stereo not given) | 13.2% (inactive) | –
2 | c1cc2ccc3ccc4ccc5cccc6c(c1)c2c3c4c56 | 0.532% [at 2.04 µM, stronger effect = higher value] (inactive) | –
3 | CCCCOC(=O)CCCCC(=O)OCCCC | 8.74% (inactive) | –
4 | c1ccc(OCc2ccc(CCCN3CCOCC3)cc2)cc1 | 3.33% [at 26.4 µM, stronger effect = higher value] (inactive) | –
5 | c1ccc2sc(SN3CCOCC3)nc2c1 | -0.107% [at 26.4 µM, stronger effect = higher value] (inactive) | –
6 | CS(=O)(=O)Nc1ccc([N+](=O)[O-])cc1Oc1ccccc1 | – | inactive
7 | Cc1ccccc1 | 0.459% (inactive) | –
8 | NNC(=O)CCCCC(=O)NN | 1.86% (inactive) | –
9 | CN(C)c1ccc(N=NS(=O)(=O)O)cc1 | 2.56% (inactive) | –
10 | O=C(OCC(COC(=O)c1cccnc1)(COC(=O)c1cccnc1)COC(=O)c1cccnc1)c1cccnc1 | -0.227% [at 26.4 µM, stronger effect = higher value] (inactive) | –
11 | O=c1cc(-c2ccccc2)oc2cc(O)cc(O)c12 | 4.9% (inactive) | –
12 | OCCN1CCN(CC/C=C2/c3ccccc3Sc3ccc(C(F)(F)F)cc32)CC1 | 17.4% [at 26.4 µM, stronger effect = higher value] (inactive) | –
13 | CSc1ccc2c(c1)C(N1CCN(C)CC1)Cc1ccccc1S2 (stereo not given) | 14.4% [at 26.4 µM, stronger effect = higher value] (inactive) | –
14 | CC(C)(C)c1cc(CCC(=O)OCC(COC(=O)CCc2cc(C(C)(C)C)c(O)c(C(C)(C)C)c2)(COC(=O)CCc2cc(C(C)(C)C)c(O)c(C(C)(C)C)c2)COC(=O)CCc2cc(C(C)(C)C)c(O)c(C(C)(C)C)c2)cc(C(C)(C)C)c1O | 0.994% [at 26.4 µM, stronger effect = higher value] (inactive) | –
15 | CC(=O)OC(C)OC(=O)C(C)c1ccc(-c2ccccc2)c(F)c1 (stereo not given) | -0.178% [at 26.4 µM, stronger effect = higher value] (inactive) | –
16 | CCCCNCCCC | -1.74% (inactive) | –
17 | CCCCOCCOCCOCCOCCO | -0.829% (inactive) | –
18 | NC(N)=NCCC[C@H](N)C(=O)O | 0.97% [at 5.22 µM, stronger effect = higher value] (inactive) | –
19 | CC(C)N1C(=O)c2ccccc2C1=O | -0.335% (inactive) | –
20 | CN(C(=O)CN(CCO)CC(=O)N(C)C(C)(C)Cc1ccccc1)C(C)(C)Cc1ccccc1 | -0.236% [at 26.4 µM, stronger effect = higher value] (inactive) | –

Row | Structure (SMILES) | activity change | Potency
21 | CC/C=C\CCCCCO | 0.0398% (inactive) | –
22 | CCC(Cl)C(Cl)C(Cl)CC(Cl)C(Cl)C(C)Cl (stereo not given) | 0.869% (inactive) | –
23 | Cc1onc(-c2ccccc2)c1-c1ccc(S(N)(=O)=O)cc1 | 0.118% [at 26.4 µM, stronger effect = higher value] (inactive) | –
24 | CCCCN(CCO)CCCC | 1.2% (inactive) | –
25 | CCOc1ccc(NC(C)=O)cc1N | -2.07% (inactive) | –
26 | Cc1ccc(C(N)=O)cc1N | -0.0983% (inactive) | –
27 | CC1CCCNC1 (stereo not given) | -0.8% (inactive) | –
28 | NC(=O)C1(N2CCCCC2)CCN(CCCN2c3ccccc3CCc3ccc(Cl)cc32)CC1 | 15.1% [at 26.4 µM, stronger effect = higher value] (inactive) | –
29 | OCCc1ccncc1 | 0.871% (inactive) | –
30 | Cc1cc(O)c(Cl)c(C)c1Cl | 5.05% (inactive) | –
31 | CCc1cc2cc(OC)c(OC)cc2c(Cc2ccccc2)n1 | 5.76% [at 26.4 µM, stronger effect = higher value] (inactive) | –
32 | CC1(C)C(=O)NC(=O)N1CO | 0.0517% (inactive) | –
33 | O=CC=C(c1ccccc1)c1ccccc1 | 11.6% (inactive) | –
34 | O=C(Nc1ccc(Cl)cc1)Nc1ccc(Cl)c(C(F)(F)F)c1 | 4.41% [at 26.4 µM, stronger effect = higher value] (inactive) | –
35 | CC1=Nc2ccc3ccccc3c2C1(C)C | – | 38.9 µM (active)
36 | CN1CCCC(CC2c3ccccc3Sc3ccccc32)C1 (stereo not given) | 6.91% [at 26.4 µM, stronger effect = higher value] (inactive) | –
37 | Nc1ccc(N)c2c1C(=O)c1ccccc1C2=O | 0.945% (inactive) | –
38 | CN(C)CCOC(=O)C(c1ccccc1)C1(O)CCCC1 (stereo not given) | -0.452% [at 26.4 µM, stronger effect = higher value] (inactive) | –
39 | CCCCC/C(=C\c1ccccc1)CO | 11.5% (inactive) | –
40 | CS(=O)(=O)CCNCc1ccc(-c2ccc3ncnc(Nc4ccc(OCc5cccc(F)c5)c(Cl)c4)c3c2)o1 | -0.221% [at 26.4 µM, stronger effect = higher value] (inactive) | –
